SMILES strings stand for the structures. Among all 300,000 compounds or so, about 4,000 (1.3%) were called active.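 How the source made its calls: active means mean replicate score, as percent of positive control median, at least 50; inconclusive means mean below 50 but one replicate at or above 50; inactive means mean and every replicate below 50.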 Many of the other results were omitted from the sample, so actives are more common in it than they were.

This assay can be described thus: S. pyogenes SKKanGAS growth inhibitors in kanamycin, primary screen, streptokinase expression inhibitor project, SKKanGAS strain, BacTiter-Glo luminescence (AID 1662).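 Further: strain carries kanamycin resistance gene driven by streptokinase promoter and grows in 40 µg/ml kanamycin; loss of luminescence reflects streptokinase promoter inhibition or plain growth inhibition; 0% = median of DMSO wells and 100% = positive control at its reference dose.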 The following applies: 6 h, at 7.5 µM, active compounds read high.
`CCCCc1nc(NCCN)c(C#N)c2c1CSC(C)(C)C2`: the inhibition is -15.3% (inactive).

On to `COc1cc(OC)c(OC)cc1CN1CCN(C(=O)c2cccc3ccccc23)CC1`, for which the inhibition was -1.09% (inactive).

As for `COc1ccc(NC(=O)CN2C(=O)CSc3ccc(S(=O)(=O)N4CCC(C)CC4)cc32)cc1`, the inhibition was 10.8% (inactive).

On to `COc1ccc(N2CCN(C(C)=C3C(=O)c4ccccc4C3=O)CC2)cc1`, for which the inhibition was 0.489% (inactive).

With `Oc1ccc(/C=N/N(Cc2ccccc2)c2ccccc2)cc1`, the inhibition is 77.6% (active).

With `O=C1c2ccccc2S(=O)(=O)c2cc(N3CCN(c4ccccn4)CC3)ccc21`, the inhibition is 14.1% (inactive).

Turning to `CCC(=O)Nc1ccc(-c2ccc(N3CCCCC3)nn2)cc1`, the inhibition was 1.15% (inactive).

On to `COc1cc2ccccc2cc1C(=O)Nc1nc(C)c(C(C)=O)s1`, for which the inhibition was -5.23% (inactive).

Consider `C/C(CC(C)C)=N\Oc1nc(C)cc(C)n1`, for which the inhibition was -4.06% (inactive).

Take `CC(C)Oc1ccc(S(=O)(=O)N2CCOCC2)cc1NC(=O)C1CSC2(C)CCC(=O)N12` (stereo not drawn): the inhibition was 12% (inactive).

For the molecule `O=C(Nc1ccc(Cl)cn1)Nc1cccs1`, the inhibition was -3.53% (inactive).

As for `C=CCn1c(SCC(=O)NCC2CCCO2)nc2sc(C)c(C)c2c1=O` (stereo not drawn), the inhibition is -1.04% (inactive).

With `COc1ccc(Cl)cc1C(=O)NNC(=S)NC(=O)/C=C/c1ccco1`, the inhibition is 80.2% (active).

Consider `COc1ccc(-c2n[nH]c(C)c2-c2ccccc2OC)c(O)c1`, for which the inhibition is 1.39% (inactive).

On to `COc1cccc(NS(=O)(=O)c2ccc(-c3coc(C)n3)cc2)c1`, for which the inhibition was 2.27% (inactive).

As for `CCCc1ccc(OCCNC(=O)c2ccco2)cc1`, the inhibition was -5.79% (inactive).

As for `COc1ccc(C(=O)O)cc1S(=O)(=O)NCc1cccnc1`, the inhibition is 0.329% (inactive).

For `COc1cc(C=O)ccc1Oc1nnnn1-c1ccccc1`, the inhibition is 24.2% (inactive).

In the case of `O=C(CNC(=O)c1ccc(Br)o1)Nc1ccccc1`, the inhibition was -5.14% (inactive).

With `O=C(c1ccc(Cl)cc1)c1cnc(Nc2ccccc2)s1`, the inhibition is 3.38% (inactive).

With `COc1cc(-c2nnc(NC(=O)C3=COCCO3)o2)cc(OC)c1OC`, the inhibition is 2.37% (inactive).

As to `COc1cc(/C=C(\C#N)c2nc3c(s2)CC(C)CC3)ccc1O` (stereo not drawn), the inhibition is 10.1% (inactive).

Consider `c1ccc2c(c1)OCC(CNc1ncnc3nc[nH]c13)O2` (stereo not drawn), for which the inhibition is 0.403% (inactive).

As to `c1ccc(NCc2cccc3ccccc23)nc1`, the inhibition was 22.8% (inactive).

With `Cc1ccc(C)c(N2CCN(C(=O)CCCCn3c(=O)[nH]c4ccccc4c3=O)CC2)c1`, the inhibition is 10.5% (inactive).

With `Cc1ccc2c(c1)-c1c(ssc1=S)C(C)(C)N2C(=O)CN1C(=O)c2ccccc2C1=O`, the inhibition was 24.3% (inactive).

Turning to `CN1C(=O)/C(=C\c2ccc(-c3ccccc3)o2)SC1=S`, the inhibition is 7.05% (inactive).

With `COc1cnc(-c2ccccn2)nc1Oc1ccc(C(C)(C)C)cc1`, the inhibition was 78.3% (active).

Take `CCCCc1nc(NCc2ccccc2)c(C#N)c2c1CCCC2`: the inhibition was 60% (active).

For `COc1ccccc1OCC(=O)Nc1c2c(nn1-c1ccc(F)cc1)CS(=O)(=O)C2`, the inhibition is 74.3% (active).

On to `O=c1c([N+](=O)[O-])cccn1Cc1ccc(F)cc1Cl`, for which the inhibition was 55.4% (active).

For the molecule `N=c1c2c(-c3ccccc3)c(-c3ccccc3)n(Cc3ccccc3)c2ncn1CCCO`, the inhibition was -1.98% (inactive).

`CN(c1ccccc1)S(=O)(=O)c1cc(C(=O)OCC(=O)N2CCN(C(=O)c3ccco3)CC2)ccc1Cl`: the inhibition is -0.977% (inactive).

In the case of `CCOc1ccc2nc(NC(=O)CSc3nc4c(c(=O)n(C)c(=O)n4C)n3CC)sc2c1`, the inhibition was 4.34% (inactive).

Take `O=C(O)c1ccccc1NC(=S)NC(NC(=O)c1ccccc1[N+](=O)[O-])C(Cl)(Cl)Cl` (stereo not drawn): the inhibition was -2.95% (inactive).

In the case of `Nc1ccc(S(=O)(=O)Nc2nccc(/C=C/c3ccc(Br)s3)n2)cc1`, the inhibition was 2.22% (inactive).

Turning to `O=C(N/N=C/c1ccc([N+](=O)[O-])o1)c1cccc(S(=O)(=O)N2CCOCC2)c1`, the inhibition is 5.79% (inactive).

Turning to `CC1=NNC(=O)C1CCC(=O)N/N=C\c1cccc(Cl)c1` (stereo not drawn), the inhibition was 4.3% (inactive).

On to `Cc1ccc(S(=O)(=O)N2CCOCC2)cc1C(=O)Nc1ccccc1N1CCCC1`, for which the inhibition is -4.42% (inactive).

For the molecule `CN1CCN(C2Cc3ccc(Cl)cc3Sc3ccc(F)cc32)CC1` (stereo not drawn), the inhibition was 68.7% (active).

For the molecule `CCCNC(=O)CCn1cc(-c2ccc(OC)cc2)nc1CCN`, the inhibition was -0.358% (inactive).

As for `COc1ccc(Sc2nc(-c3ccccc3)ncc2OC)cc1`, the inhibition is 0.835% (inactive).

In the case of `COc1cccc(NC(=O)CSc2nnc(Cc3ccc(OC)c(OC)c3)o2)c1`, the inhibition is -5.07% (inactive).

Turning to `COC(=O)c1ccc(Oc2nc(Nc3ccc(F)cc3)nc(N3CCCC3)n2)cc1`, the inhibition was 18.8% (inactive).

In the case of `O=C(COC(=O)c1ccc(Oc2ccccc2)cc1)Nc1nnc(-c2ccccc2)o1`, the inhibition was 79.8% (active).

Consider `CC(C)c1ccc2c(c1)c(SC(C)(C)C)c(CC(C)(C)C(=O)O)n2Cc1ccc(Cl)cc1`, for which the inhibition is 109% (active).

Consider `CC(=O)Oc1ccc(-c2cccc(C(=O)N3CCCCC3)c2)cc1`, for which the inhibition was -5.29% (inactive).

On to `O=C(O)C(c1ccccc1)N1C(=O)/C(=C\c2ccc(-c3cccc(Cl)c3)o2)SC1=S` (stereo not drawn), for which the inhibition is 94% (active).

In the case of `O=C1c2ccccc2C2=Nc3ccccc3SC(c3ccccc3F)C12` (stereo not drawn), the inhibition was 52.9% (active).

`CN1CCN(c2cc3c(cc2F)c(=O)c(C(=O)O)cn3CCF)CC1`: the inhibition is 66.8% (active).

Regarding `N#C/C(=C(\O)C(F)(F)F)c1nnc2n1CCCCC2`, the inhibition is 7.62% (inactive).

Regarding `O=C(Nc1ccccc1)N1CCN(C(=O)Nc2ccccc2)CC1`, the inhibition is 3.57% (inactive).

Take `CC1Cc2ccccc2N1S(=O)(=O)c1ccc(Cl)nc1` (stereo not drawn): the inhibition is -1.93% (inactive).

Take `COc1ccccc1C(=O)NCCC(=O)NN1C(=O)NC2(CCCCC2)C1=O`: the inhibition is -9.03% (inactive).

For `O=C(Cn1cnc2ccccc21)Nc1ccccc1-c1ccccc1`, the inhibition is 0.579% (inactive).

On to `Cc1cc(C)cc(C(=O)NC(CC(N)=O)c2ccc(N3CCC(N4CCCCC4)CC3)c([N+](=O)[O-])c2)c1` (stereo not drawn), for which the inhibition is -2.72% (inactive).

As for `COC(=O)N/N=C/c1ccc(/C=N/NC(=O)OC)cc1`, the inhibition was -10.9% (inactive).

Take `COC(CNC(=O)c1ccc2c(c1)ncn2-c1cc(C)cc(C)c1)OC`: the inhibition was 0.722% (inactive).

What is called inhibition is the relative decrease from the control value, in per cent.

Values taken from PubChem BioAssay AID1662 (Broad Institute, 2009).
